D1 ag: activates the human D1 dopamine receptor; P21728; HEK293 T-REx D1 cells, calcium flux, agonist mode; activation, % at 2 µM; hit rate 1% among 360,000
Target sequence (P21728 whole entry, looked up): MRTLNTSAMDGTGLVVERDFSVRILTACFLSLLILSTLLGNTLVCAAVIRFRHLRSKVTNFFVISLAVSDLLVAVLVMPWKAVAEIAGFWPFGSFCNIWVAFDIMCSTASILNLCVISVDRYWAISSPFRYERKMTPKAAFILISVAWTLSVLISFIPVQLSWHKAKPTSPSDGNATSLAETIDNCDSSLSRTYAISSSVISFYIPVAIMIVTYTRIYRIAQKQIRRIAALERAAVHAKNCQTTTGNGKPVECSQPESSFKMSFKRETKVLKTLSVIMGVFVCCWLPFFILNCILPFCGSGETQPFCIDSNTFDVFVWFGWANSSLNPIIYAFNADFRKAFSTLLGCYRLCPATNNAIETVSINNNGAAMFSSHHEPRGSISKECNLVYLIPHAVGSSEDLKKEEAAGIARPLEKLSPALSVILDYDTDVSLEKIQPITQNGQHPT
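Tetracycline-induced HEK293 TREx D1 cells, force-coupled to calcium signalling, were dye-loaded with a no-wash calcium kit. Compound was pin-added after a 10 s baseline. Fluorescence was read kinetically at 1 cycle/s for 180 s, with calcium rises flagged as agonism.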
Epigenetic derep: epigenetic control regulation, reporter derepression. murine LDR cells, GFP reporter derepression, 30 h. Potency, µM (series often up to 53.9 µM), usual class: activators. AID 1865. hit rate 0.2% among 280,000; active means well fitted activation curve with a large enough effect; inconclusive means small, poorly fitted or top-dose-only effect; further: nearly all actives have a fitted effect of over 60% in size
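Murine LDR cells bearing a silenced CMV-driven GFP reporter were exposed to compound for 30 h at 37 C. After PBS washes, GFP-positive cells (20-120 um objects) counted by laser-scanning microplate cytometry.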
TRHR ag: activates the human TRH receptor. P34981. TRHR cells, calcium flux fluo-8, FDSS agonist mode. activation, % at 2 µM. hit rate 0.18% among 360,000. AID 493084
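Read-out: compound-evoked intracellular calcium rise in TRHR cells, fluo-8 dye, kinetic FDSS fluorescence at 1 s/cycle following a 10-cycle baseline. Cells cultured overnight before dye loading (30 min–1.5 h, RT).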
D1 PAM: enhances dopamine response at the human D1 receptor | potentiation, % at 10 µM | hit rate 0.036% among 360,000 | HEK293 TREx D1 cells, calcium flux, dopamine EC20 potentiation; in the data active means potentiation above about 30%
TRHR PAM: allosteric enhancers of human TRH receptor | P34981 | enhancement, % at 2 µM | hit rate 0.66% among 360,000 | TRHR cells, fluo-8 calcium fluorescence, EC20 TRH enhancement | AID 493056; in the data active means enhancement above about 30%
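Enhancer read-out: after compound pinning and an initial kinetic agonist-mode read, an EC20 of TRH (10 nM final) was injected and fluo-8 calcium signal (Ex 480/Em 530) followed at 1 s/cycle for 100 cycles in TRHR-expressing cells.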
D1 antag: human D1 dopamine receptor antagonism. activity change, negative = inhibition, % at 10 µM. HEK293 TREx D1 cells, calcium flux, dopamine EC80; hits give low values. hit rate 3.2% among 360,000. P21728; in the data active means activity change below about -30%
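Tetracycline-induced HEK293 Trex D1 cells, force-coupled to calcium, dye-loaded; compounds added and read 180 s, then EC80 dopamine added and calcium flux tracked kinetically another 180 s.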
Hits are given with their value; i = inactive; ? = inconclusive; nt = no result shown. In the library only some 4.6% were active in any assay of this set; here they are far more common. Unless noted, no stated cut-off is given here; in the data, active means activation above about 30%; inactive means the rest.

SMILES	D1 ag	Epigenetic derep	TRHR ag	D1 PAM	TRHR PAM	D1 antag
Cc1cc(C)cc(NCc2cc3c(cc2[N+](=O)[O-])OCO3)c1	i	i	i	i	i	-33
COc1ccc(CCC(=O)NNC(=O)Cn2nc(C)cc2C)cc1	i	nt	i	i	i	-58.0
O=C(CNC(=O)c1ccc(-c2ccccc2)cc1)OC(C(=O)Nc1cc(C(F)(F)F)ccc1Cl)c1ccccc1 (centres undefined)	i	nt	i	i	i	i
CCOC(=O)CSc1nc2nc(C)cc(C)n2n1	i	i	i	i	i	i
O=C(NCC1CCN(Cc2cccc(Cl)c2)CC1)Nc1ccc(Cl)cc1	31.5	nt	i	i	i	-73.3
COc1ccc(OC)c(NC(=O)c2cc3c(n(-c4ccc(Cl)cc4)c2=O)CC(C)(C)CC3=O)c1	i	i	i	i	i	i
Cn1c(=O)c(Nc2ccc(Cl)cc2)c2c3c(cccc31)C(=O)c1ccccc1-2	78.2	?	i	i	i	i
CC(C)Oc1ccc(CNC(=O)c2ccc3nc(Cc4ccccc4)oc3c2)cc1	33.3	i	i	i	i	i
O=C(CN1C(=O)c2cccc3cccc1c23)Nc1cccc(F)c1	i	i	i	i	i	i
Cc1ccccc1-n1nnnc1SC(C)C(=O)Nc1ccc(N2CCN(C)CC2)cc1 (centres undefined)	i	nt	i	i	i	-67.9
CN1CCN(C(=O)C2=C[C@H](c3coc4ccccc4c3=O)C[C@H](OCc3ccc(CO)cc3)O2)CC1	i	i	i	34	i	i
CCc1ccccc1S(=O)(=O)Cc1ccc(C(=O)NCc2ccc3c(c2)OCO3)o1	i	i	i	i	i	-55.8
CCOC(=O)C1=C(N)Oc2c(c(=O)[nH]c3ccccc23)C1c1ccccc1 (centres undefined)	i	i	i	i	i	-87
c1coc(-c2nc3n(n2)C2(CCCCC2)[C@@H]2CCCC[C@@H]2N3)c1	i	i	i	i	i	i
O=C(Nc1ccc(S(=O)(=O)N2CCOCC2)cc1)c1ccc(Cl)cc1	i	i	i	i	i	-40
CCC(Sc1nc2ncccc2[nH]1)C(=O)NC1CCC(C)CC1 (centres undefined)	i	nt	i	i	i	i
CCN(CC)S(=O)(=O)c1ccc(C(=O)NNC(=O)c2cccs2)cc1	i	i	i	i	i	-42.3
CCOC(=O)Cn1c(=O)oc2cc(S(=O)(=O)NCCc3ccc(C)cc3)ccc21	i	i	i	i	i	i
CCCCn1c(O)c(N=Nc2ccccc2O)c2ccccc21	30	nt	i	i	i	i
O=C(O)c1ccc(-n2c(/C=C/c3ccccc3)nc3ccccc3c2=O)cc1	i	nt	i	i	i	i
CCc1nn(C(CC)C(=O)NCc2ccc(F)cc2)c(=O)c2cc3occc3n12 (centres undefined)	i	i	i	i	i	i
COc1ccc(NC(=O)c2ccc(-c3ccc(-c4noc(C)n4)cc3C)cc2)cc1N1CCN(C)CC1	i	i	i	i	i	-57
COc1ccc(OCCCC(=O)Nc2cccc(SC)c2)cc1	i	i	i	i	i	-73.4
CS(=O)(=O)c1ccc2nc(NC(=O)CCNC(=O)c3ccc(Cl)cc3)sc2c1	i	nt	i	i	i	-47.2
CSc1nc(N)nc(SCC(=O)Nc2cccc(F)c2)c1C#N	i	i	i	i	i	-44
SMILES	D1 ag	Epigenetic derep	TRHR ag	D1 PAM	TRHR PAM	D1 antag
Cc1ccc(Nc2ncnc3c2cnn3-c2ccccc2)c(C)c1	i	i	i	i	i	i
CCc1cccc(CN2CCC(CNC(=O)Nc3ccc(Cl)cc3)CC2)c1	38.9	i	i	i	i	-43.7
O=C(CN1C(=O)NC2(CCCC2)C1=O)Nc1cc(S(=O)(=O)N2CCOCC2)ccc1OCC(F)(F)F	i	nt	i	i	i	-50
Cc1cc(C)c(C(=O)N(C)CC2CCCN(CCc3ccccc3F)C2)o1 (centres undefined)	i	nt	i	i	i	-67
Cc1cc(=O)[nH]c2c(C)cc(S(=O)(=O)NCc3ccccc3)cc12	i	nt	i	i	i	-39
Cc1oc2ncnc(N3CCCCC3)c2c1C(=O)NCC1CCN(Cc2ccccc2F)CC1	i	i	i	i	i	i
COc1ccc(N2CCOCC2)c(NC(=O)c2ccc3c(c2)OCO3)c1	i	nt	i	i	38	i
CCOC(=O)c1c(CSC(=N)N)n(-c2ccc(C)cc2)c2cc(Br)c(OC(C)=O)cc12	39.4	i	i	i	i	i
O=C(Nc1n[nH]c(C(F)(F)F)n1)C1CC1	i	i	i	i	i	-34
O=C(NNC(=O)c1ccccc1[N+](=O)[O-])c1ccc(NC(=O)c2ccccc2)cc1	i	nt	i	i	i	-38
O=S(=O)(Nc1ccc(F)c(C(F)(F)F)c1)c1ccc(N2CCCCS2(=O)=O)cc1	i	i	i	i	i	i
CC(C)CN(CC(C)C)c1nnc(NC(=O)Nc2cccc(C(F)(F)F)c2)s1	i	i	i	i	i	i
O=C(COC(=O)CNC(=O)c1cccc(F)c1)NCCC1=CCCCC1	i	i	i	i	i	i
N#C/C(=C/c1ccco1)C(N)=S	i	i	i	i	i	i
Cc1ccc(Sc2cnn(-c3ccccc3)c(=O)c2Cl)cc1	i	i	i	i	i	i
O=C(NCCCN1CCN(c2ccc(F)cc2)CC1)c1ccc2nc(CCc3ccccc3)oc2c1	i	i	i	i	i	i
O=C(NCCN1CCCCC1)c1ccc(I)cc1	nt	i	nt	nt	nt	nt
COc1cccc(CNC(=O)C(=O)Nc2ccc3nc4n(c(=O)c3c2)CCCCC4)c1	i	i	i	i	i	-40
COc1ccc(N2CCN(S(=O)(=O)CCNC(=O)COc3ccc(Cl)cc3)CC2)cc1	i	nt	i	i	i	i
Cc1cccc(C(=O)NC(=S)Nc2ccccc2C(F)(F)F)c1	i	i	i	i	32	i
CN(C)c1ccc(-c2sc(Nc3ccccc3)n[n+]2-c2ccc(F)cc2)cc1	i	nt	i	i	i	i
CCn1ccnc1CN1CCN(CC=C(C)C)C(CCO)C1 (centres undefined)	i	i	i	i	31.3	i
COCCn1c(C)cc(O)c(C(c2ccccc2Cl)N2CCCCC2)c1=O (centres undefined)	i	i	i	i	i	i
COC(=O)c1ccccc1NC(=O)Cn1cc(S(=O)(=O)Cc2ccccc2F)c2ccccc21	i	i	i	i	i	i
O=C(O)CCCNC(=O)CCCn1nnc2ccccc2c1=O	i	i	i	i	31.9	i
COc1ccc(N2CCN(S(=O)(=O)CCNC(=O)COc3ccccc3F)CC2)cc1	i	i	i	i	i	i

Assay outcomes (PubChem BioAssay)
